Bioassay records (PubChem)
Hits are enriched below; roughly 1.1% of the tested compounds scored in any of these assays.
SRC1 inh: inhibits human SRC1 coactivator; Q15788; HEK293 GAL4-SRC1 luciferase reporter, luminescence; inhibition, % at 3.6 µM; actives 0.12% (n = 360,000); AID 588354;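 active = inhibition above the campaign mean plus 3 SD, with each screening campaign given its own cutoff, cut at about 60% in these data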;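 note: 0% = DMSO treated cells and 100% = gossypol at 36 µM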
NR5A2 inv ag: suppresses constitutive activity of human LRH-1; O00482; HEK293T StAR-luciferase reporter, LRH-1 transfected, 24 h; inhibition, % at 3.6 µM; actives 0.13% (n = 360,000); AID 602396;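 active = inhibition above the mean inhibition of all tested compounds plus 3 SD, cut at about 73% in these data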;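 note: 0% = DMSO wells and 100% = reporter-only cells lacking LRH-1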
GalR3 antagonist: human GalR3 antagonism | AID 651719 | actives 0.44% (n = 360,000) | HEK293 GalR3-CNG cAMP membrane potential fluorescence; galR3 body fused to GalR1 C-terminus | inhibition, % at 3 µM;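 active = inhibition above the screen-wide average plus 3 SD, cut at about 13% in these data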;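 note: forskolin and galanin both at EC90 stimulate the cells; cAMP rise reported by CNG channel membrane potential dye signal; 0% = forskolin plus galanin with DMSO and 100% = forskolin alone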
NCOA3 inh: human NCOA3 inhibition. HEK293 GAL4-SRC3 luciferase reporter, luminescence. inhibition, % at 3.6 µM. actives 0.17% (n = 360,000). AID 588352;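 active = inhibition above a per-campaign cutoff, the mean of all compounds plus 3 SD, cut at about 60% in these data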;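 note: 0% = DMSO-treated cells and 100% = gossypol-treated cells at 36 µM; higher means less SRC3-driven luciferase light from the GAL4 reporter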
COUP-TFII inh: inhibitors of human COUP-TFII (NR2F2). P24468. actives 0.7% (n = 370,000). inhibition, % at 8.6 µM. AID 686940. HEK293T NGFI-A luciferase reporter, luminescence;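 active = inhibition above a per-plate cutoff, mean inhibition of test wells between control levels plus 3 SD, cut at about 38% in these data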;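 note: cells cotransfected with COUP-TFII expression vector driving the NGFI-A reporter; 0% = median of COUP-TF2 test wells and 100% = reporter-only cells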
NCOA2 inhibitor: human SRC2 (NCOA2) inhibition; Q15596; HEK293 GAL4-SRC2 luciferase reporter, luminescence; inhibition, % at 9 µM; actives 0.17% (n = 370,000);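 active = inhibition above the mean inhibition of all tested compounds plus 3 SD, set per campaign, cut at about 52% in these data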;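 note: 0% = DMSO treated cells and 100% = cells given Gossypol at 36 µM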
VP16 Luc counter: counter-screen for COUP-TFII antagonists: inhibitors of VP16; shares compounds with COUP-TFII inh; HEK293 Gal4-VP16 luciferase reporter, luminescence; inhibition, % at 8.5 µM; actives 25% (n = 2,500); in the data active = inhibition above about 13%
NR2F2 inh conf: COUP-TFII (NR2F2) inhibition, confirmation assay. shares compounds with COUP-TFII inh. HEK293 NGFI-A luciferase reporter, luminescence. inhibition, % at 8.5 µM. actives 45% (n = 2,500). AID 687008;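 active = mean inhibition over three repeats above a set limit taken from the earlier primary screen, cut at about 38% in these data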;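 note: 100% = cells given the luciferase reporter alone without the COUP-TF2 vector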
* hit, by the source's call; nt = not tested or not shown.

SMILES	SRC1 inh	NR5A2 inv ag	GalR3 antagonist	NCOA3 inh	COUP-TFII inh	NCOA2 inhibitor	VP16 Luc counter	NR2F2 inh conf
O=C(C1CCC(CNS(=O)(=O)c2cccs2)CC1)N1CCN(c2ccc(Cl)cc2)CC1 (configuration not stated)	31.2	4.7	-9.0	44.9	60.3*	14.5	4.1	59.5*
CC(C)C[C@H]1COc2cccc(F)c2S(=O)(=O)N1Cc1cn(CCC2OCCO2)nn1	nt	nt	nt	nt	7.5	16.9	nt	nt
Cn1nc(-c2ccccn2)nc2c(=O)n(C)c(=O)nc1-2	89.3*	83.6*	-10.7	93.2*	53.7*	39.1	30.3*	33.0
COC(=O)C[C@@H]1CC[C@H]2[C@@H](COc3ccc(NC(=O)c4ccc(Cl)cc4)cc3C(=O)N2C)O1	nt	nt	nt	nt	-5.3	-8.5	nt	nt
CCC(C(=O)NCc1ccccc1)n1c(CSCCOc2ccccc2)nc2ccccc21 (configuration not stated)	nt	45.2	-5.2	nt	58.4*	74.9*	7.5	23.3
O=C(NCCNCc1cccc(Cl)c1)c1ccco1	-6.2	-43.9	2.0	-17.2	-8.0	-15.1	nt	nt
CCOc1ccc2[nH]c3c(NCCCOC)ncnc3c2c1	-23.0	-39.5	2.5	-31.8	-4.4	-87.0	nt	nt
COc1cc(NC(=O)C2CCN(c3nnc(-n4cccc4)s3)CC2)cc(OC)c1	nt	nt	nt	nt	10.8	-5.9	nt	nt
CC1(C)Oc2cc3oc(-c4cc(O)cc(O)c4)cc3cc2CC1O (configuration not stated)	12.7	13.1	0.9	-0.1	41.4*	7.3	-68.3	14.8
CC1=Nc2ccccc2/C1=C/c1sc(=S)n(-c2cccc(C(=O)O)c2)c1O	-3.6	-11.2	-2.8	16.3	-6.3	4.3	nt	nt
COc1ccc2[nH]c(=O)c3c(c2c1)OC(C)(C)C=C3	47.1	20.1	-6.0	44.4	43.7*	63.3*	0.4	25.4
Cc1ccc(-c2cc(N)n(Cc3ccc(Cl)cc3)n2)cc1	-5.2	37.6	88.9*	0.1	47.6*	-21.2	-18.8	21.1
O=C(COc1ccc(Br)cc1Cl)NC1CCCCC1	-102.2	-36.6	-2.8	-61.1	-7.2	-21.6	nt	nt
c1nc(N2CCOCC2)c2c3c(sc2n1)CCCC3	13.2	6.0	-5.0	22.7	-4.0	12.2	nt	nt
Cc1nn(C(C)(C)C)c(C)c1/C=N/OC(=O)Nc1ccc(Cl)c(Cl)c1	60.0	24.6	0.3	79.0*	68.8*	70.2*	48.7*	84.2*
OCCCNc1ncnc2scc(-c3ccc(Cl)cc3)c12	49.8	15.2	-9.5	38.6	38.3*	50.6	0.3	13.8
CCCCN1CC(=O)N2[C@H](C[C@@]3(n4ccc5ccccc54)c4ccccc4N(S(=O)(=O)c4ccccc4)[C@@H]23)C1=O	nt	nt	nt	nt	16.5	13.6	nt	nt
CSCCOC(=O)C1=C(C)NC(=O)NC1c1ccc2c(c1)OCO2 (configuration not stated)	8.3	-5.8	-7.3	-14.2	-5.2	-7.2	nt	nt
CC(C)(C)c1ccc(-n2ncc3c2CCCC3NC(=O)CCC2=NNC(=O)CC2)cc1 (configuration not stated)	3.5	32.1	-4.5	19.3	38.9*	23.9	-12.0	-1.1
CCCCCc1ccc(OCCCC[n+]2cccc(C)c2)c(CCCCC)c1	14.6	58.3	-4.5	51.5	57.4*	3.8	8.2	27.8
CCCCCCC(=O)N(O)C1CC(=O)N(c2ccc(Cl)cc2)C1=O (configuration not stated)	11.7	6.6	-0.8	9.5	52.4*	30.8	-6.8	38.8*
COCCCN1C(=O)[C@H](CC(=O)N2CCN(C(=O)C3CC3)CC2)[C@]2(C(=O)OC)CCCCC=C12	nt	nt	nt	nt	-18.6	2.2	nt	nt
